# KB-3-1 tox: qHTS assay for MDR1-selective chemotherapeutics: Primary screen using the parental adenocarcinoma cell KB-3-1; KB-3-1 viability, CellTiter-Glo ATP luminescence, 72 h; Potency, µM (highest dose often 46.1 µM), usual class: cytotoxic; 400,000 compounds, 1.4% hits; further: on the % scale 0 is the no-effect control and ±100 the full control effect; nearly all actives have a fitted effect of over 60% in size
#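 Luminescent ATP read-out (CellTiter-Glo) measures survival of drug-naive KB-3-1 cells after 72 h compound exposure at 37 °C. Titration series was screened from lowest to highest concentration, with DMSO vehicle plates as background controls.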
# SW480 rerep: A quantitative high throughput screen for small molecules that induce DNA re-replication in SW480 colon adenocarcinoma cells | 340,000 compounds, 1.8% hits | Potency, µM (series often up to 46.1 µM), without a hit: at the top dose re-replication activation, most hits filed as activators | AID 624297, 2012 | SW480 DNA re-replication, Hoechst DNA content imaging, 48 h; further: % of control where 0% means no effect; nearly all actives have a fitted effect of over 55% in size
#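 Readout is total intensity of Hoechst-stained nuclei, excited at 405 nm and collected at 500-530 nm. Compound treatment lasted 48 hr at 37 C in 5% CO2 before staining.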
# MCF10A rerep: A quantitative high throughput screen for small molecules that induce DNA re-replication in MCF 10a normal breast cells; MCF 10A DNA re-replication, Hoechst nuclear intensity, 48 h; Potency, µM (highest dose often 46.1 µM), for the others: top-dose activity, positive = re-replication, most hits filed as activators; 350,000 compounds, 2.9% hits; AID 624296, 2012; further: % of control where 0% means no effect; nearly all actives have a fitted effect of over 50% in size
# PINK1 modulator: A Quantitative High throughput Screen to Identify Chemical Modulators of PINK1 Expression. 410,000 compounds, 0.2% hits. PINK1 immunofluorescence, high-content cytometry, 24 h. AID 624263, 2012. Potency, µM (doses to about 76.6 µM), without a hit: at the top dose activation (PINK1 increase), usual class: activators; active means well fitted activation curve with a large enough effect; inconclusive means small, poorly fitted or top-dose-only effect; cell line not stated here; further: % of control where 0% means no effect; nearly all actives have a fitted effect of over 65% in size
#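 PINK1 protein level read as immunofluorescence by microplate cytometer in a fixed, stained stable cell line after 24 h exposure to five compound concentrations, with CCCP as control.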
# KB-V1 MDR tox: qHTS assay for MDR1-selective chemotherapeutics: Primary screen using the drug-selected MDR subline cells KB-V1; KB-V1 MDR cells viability, CellTiter-Glo, 72 h; 400,000 compounds, 3.4% hits; Potency, µM (top dose mostly 46.1 µM), actives largely listed as cytotoxic; further: on the % scale 0 is the no-effect control and ±100 the full control effect; nearly all actives have a fitted effect of over 60% in size
#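 qHTS viability screen in drug-selected KB-V1 MDR cells: 72 h compound treatment at 37 degrees C, ATP luminescence end point.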
# * hit, by the source's call; i = inactive; u = inconclusive; x = not tested or not shown; [ ] = remark or other dose. The list is not random: actives were taken first. Their share in the collection is about 6.7%. Unless noted, the call rests on the fitted dose curve; in most records, active means well fitted curve in the direction sought with a large enough effect; inconclusive means small, poorly fitted or top-dose-only effect, or another doubt; inactive means no such curve, though single readings can be large; an effect the other way counts as inactive or inconclusive. Potency means the concentration at half of the fitted maximal effect.
SMILES,KB-3-1 tox,SW480 rerep,MCF10A rerep,PINK1 modulator,KB-V1 MDR tox
Clc1ccc2nc(-c3ccc(Br)s3)cn2c1,i,8%,11%,1%[38.3 µM],18µM*
CC(C)NC(=O)COc1ccc(Cl)cc1Cl,i,16µM*,u,-5%[38.3 µM],u
CC(=O)c1c(C)oc2ccc(N(C(C)=O)S(=O)(=O)c3ccc(Cl)c([N+](=O)[O-])c3)cc12,u,u,1.8µM*,-3%,u
COc1ccccc1N1CCN(C(=O)c2oc3ccccc3c2NC(=O)C(C)Oc2ccccc2)CC1 (centres undefined),u,x,x,2%,i
CC(=O)Nc1ccc(NC(=O)C2CCC(N3C(=O)C4C5C=CC(C6CC56)C4C3=O)CC2)cc1 (centres undefined),i,2%,23µM*,5%,i
CCOc1ccc(NC(=O)CC2C(=O)N(c3cccc(C)c3)C(=O)N2Cc2ccco2)cc1 (centres undefined),x,x,x,1%,x
CSc1nnc2c3ccccc3n(Cc3ccccc3)c2n1,i,-11%,-1%,6%,i
[N-]=[N+]=NC[C@H](Cc1ccccc1)N1CCN(Cc2ccccc2)CCC1=O,i,-10%,10%,1%,i
O=C(c1cccc(NS(=O)(=O)c2cccc(C(F)(F)F)c2)c1)N1CCOCC1,x,5%,-2%,1%,x
O=C(NNC(=O)C(c1ccccc1)c1ccccc1)c1ccccc1O,i,x,x,2%,u
Cc1ccc(S(=O)(=O)Nc2ccc3c(c2)nc2n3CCN(Cc3ccccc3)C2)cc1,i,1%,-1%,4%[38.3 µM],16µM*
Cc1ccc(CN2CCSc3ccc(C(=O)NCCCN4CCOCC4)cc32)cc1,i,-3%,u,0%,i
COc1ccc(CCN(C)c2ccc(S(=O)(=O)N3CCCC3)cc2[N+](=O)[O-])cc1OC,u,26%,u,0%,2.6µM*
Cc1ccc(NC(=O)Cn2c(=O)n(Cc3ccco3)c(=O)c3sc4ccccc4c32)cc1C,i,x,x,18%,i
Cc1oc(-c2cccc(Cl)c2)nc1CS(=O)(=O)CC(=O)NC(C)CCc1ccccc1 (centres undefined),i,x,x,2%,i
CCC(C)Sc1ccc(-c2nc3cc(C)ccn3c2NC2CCCCC2)cc1 (centres undefined),u,u,u,14µM*,u
CC1CCCN(S(=O)(=O)c2ccc(N3CCCCS3(=O)=O)cc2)C1 (centres undefined),i,x,x,0%,i
COc1ccccc1CC1(C)C(=O)Nc2c(Cl)cccc21 (centres undefined),i,x,x,3%,i
O=C(COc1ccc(Br)cc1)N(Cc1ccccc1)c1ccccn1,i,-3%,11%,-1%,18µM*
CCc1ccc(NC(=O)CN2C(=O)C3CCCN3c3ccc(S(=O)(=O)N(CC)CC)cc32)cc1 (centres undefined),i,x,x,-2%,i
CN(C)c1ccc(C=Cc2nccc3ccccc23)cc1,9.2µM*,x,x,u,i
Cc1ccc(Nc2nc(N)nc(CSc3nc4ccccc4s3)n2)cc1,i,u,u,2%,u
Cc1onc(-c2ccccc2)c1C(=O)N/N=C/c1ccc([N+](=O)[O-])s1,i,u,u,7%,u
OCCN1CCN(Cc2ccc3c(c2)CN(Cc2cc4ccccc4o2)CCO3)CC1,x,x,x,-1%,x
O=C(Cc1csc(Nc2nc(=S)[nH]c3ccccc23)n1)N1CCN(c2cccc(C(F)(F)F)c2)CC1,13µM*,9%,u,5%,23µM*
SMILES,KB-3-1 tox,SW480 rerep,MCF10A rerep,PINK1 modulator,KB-V1 MDR tox
Oc1c(Cl)cc(Cl)cc1/C=N/Nc1ncc(Br)cn1,u,0.16µM*,u,-1%,i
Cc1cc2cc(C(c3nnnn3C(C)(C)C)N(Cc3ccco3)CC3CCCO3)c(=O)[nH]c2cc1C (centres undefined),u,2%,-4%,x,u
O=C(Nc1ccc(OC(F)(F)F)cc1)C(NS(=O)(=O)c1cccc2nsnc12)c1ccccc1 (centres undefined),i,x,x,6%,u
C=CCOc1c(Br)cc(CNc2ccc(NC(=O)C(C)C)c(OC)c2)cc1OC,u,18µM*,5.8µM*,2%[38.3 µM],4.1µM*
O=c1[nH]c(-c2ccco2)nc2sc3c(c12)CCCC3,i,1%,-6%,-1%,18µM*
CCOc1ccc(/C=C/C(=O)c2c(O)c3ccccc3oc2=O)cc1,i,u,u,-1%,12µM*
COc1cc(CNCCCN2CCOCC2)cc(Br)c1OCc1ccc(Cl)cc1,u,-3%,13µM*,-2%,u
O=C(c1ccc(F)cc1)C1CCN(Cc2ccccc2F)CC1,i,x,x,0%,i
N/C(=N\N=C\c1cccs1)SC1CC(=O)N(c2ccc(Br)cc2)C1=O (centres undefined),i,10%,1%,-1%,i
Cc1nn(-c2ccccc2)c(Cl)c1/C=N/NC(=O)c1[nH]ncc1Br,i,-4%,-5%,-1%,i
O=C(N/N=C/c1cc(Br)cc(Br)c1O)c1ccncc1,i,1µM*,u,4%,i
C=C(C)C(=O)Nc1nnc(-c2cccs2)s1,i,19%,10µM*,0%,i
CCCc1ccc(OC(C)c2nc(-c3ccc(-n4cccc4)cc3)no2)cc1 (centres undefined),i,x,x,7%,i
COc1cc(OC)cc(-c2cc3cc4c(cc3cn2)OCO4)c1,u,2.6µM*,u,3%,u
Cc1ccc(NC(=O)CSc2nnc(-c3ccc(Br)cc3)o2)c(C)c1,x,x,x,1%,x
Cc1cccn2cc(COc3ccc(-c4ccccc4)cc3)nc12,i,-9%,16µM*,-1%,u
COCC1CCCN(Cc2ccc3c(c2)CN(C(=O)c2ccc(-n4cccn4)cc2)CCO3)C1 (centres undefined),x,x,x,0%,x
CC1(C)c2ssc(=S)c2-c2ccccc2N1C(=O)CSC1=NCCS1,i,4%,23%,-3%,16µM*
COc1cc2c(cc1OC)C(=O)N1[C@H]3c4ccccc4OC[C@@H]3[C@H](c3ccccc3)[C@]1(C)C(=O)N2,i,u,21%,1%,u
Oc1ccccc1C1SC(c2ccccc2O)SC(c2ccccc2O)S1 (centres undefined),u,u,6.5µM*,-2%,i
CCC(C)Sc1ccc(-c2nc3ccc(C)cn3c2NCc2ccccc2)cc1 (centres undefined),u,23%,u,5%,u

# Screening results as filed in PubChem BioAssay.
